Data published in the supplement of paper PMC7724964.
± gives the standard deviation of the averaged measurements.

Molecular target: T1, NUP98 730-880 Nucleoporin2 (domain begin residue: 730, domain end residue: 880), P52948
T1 chain: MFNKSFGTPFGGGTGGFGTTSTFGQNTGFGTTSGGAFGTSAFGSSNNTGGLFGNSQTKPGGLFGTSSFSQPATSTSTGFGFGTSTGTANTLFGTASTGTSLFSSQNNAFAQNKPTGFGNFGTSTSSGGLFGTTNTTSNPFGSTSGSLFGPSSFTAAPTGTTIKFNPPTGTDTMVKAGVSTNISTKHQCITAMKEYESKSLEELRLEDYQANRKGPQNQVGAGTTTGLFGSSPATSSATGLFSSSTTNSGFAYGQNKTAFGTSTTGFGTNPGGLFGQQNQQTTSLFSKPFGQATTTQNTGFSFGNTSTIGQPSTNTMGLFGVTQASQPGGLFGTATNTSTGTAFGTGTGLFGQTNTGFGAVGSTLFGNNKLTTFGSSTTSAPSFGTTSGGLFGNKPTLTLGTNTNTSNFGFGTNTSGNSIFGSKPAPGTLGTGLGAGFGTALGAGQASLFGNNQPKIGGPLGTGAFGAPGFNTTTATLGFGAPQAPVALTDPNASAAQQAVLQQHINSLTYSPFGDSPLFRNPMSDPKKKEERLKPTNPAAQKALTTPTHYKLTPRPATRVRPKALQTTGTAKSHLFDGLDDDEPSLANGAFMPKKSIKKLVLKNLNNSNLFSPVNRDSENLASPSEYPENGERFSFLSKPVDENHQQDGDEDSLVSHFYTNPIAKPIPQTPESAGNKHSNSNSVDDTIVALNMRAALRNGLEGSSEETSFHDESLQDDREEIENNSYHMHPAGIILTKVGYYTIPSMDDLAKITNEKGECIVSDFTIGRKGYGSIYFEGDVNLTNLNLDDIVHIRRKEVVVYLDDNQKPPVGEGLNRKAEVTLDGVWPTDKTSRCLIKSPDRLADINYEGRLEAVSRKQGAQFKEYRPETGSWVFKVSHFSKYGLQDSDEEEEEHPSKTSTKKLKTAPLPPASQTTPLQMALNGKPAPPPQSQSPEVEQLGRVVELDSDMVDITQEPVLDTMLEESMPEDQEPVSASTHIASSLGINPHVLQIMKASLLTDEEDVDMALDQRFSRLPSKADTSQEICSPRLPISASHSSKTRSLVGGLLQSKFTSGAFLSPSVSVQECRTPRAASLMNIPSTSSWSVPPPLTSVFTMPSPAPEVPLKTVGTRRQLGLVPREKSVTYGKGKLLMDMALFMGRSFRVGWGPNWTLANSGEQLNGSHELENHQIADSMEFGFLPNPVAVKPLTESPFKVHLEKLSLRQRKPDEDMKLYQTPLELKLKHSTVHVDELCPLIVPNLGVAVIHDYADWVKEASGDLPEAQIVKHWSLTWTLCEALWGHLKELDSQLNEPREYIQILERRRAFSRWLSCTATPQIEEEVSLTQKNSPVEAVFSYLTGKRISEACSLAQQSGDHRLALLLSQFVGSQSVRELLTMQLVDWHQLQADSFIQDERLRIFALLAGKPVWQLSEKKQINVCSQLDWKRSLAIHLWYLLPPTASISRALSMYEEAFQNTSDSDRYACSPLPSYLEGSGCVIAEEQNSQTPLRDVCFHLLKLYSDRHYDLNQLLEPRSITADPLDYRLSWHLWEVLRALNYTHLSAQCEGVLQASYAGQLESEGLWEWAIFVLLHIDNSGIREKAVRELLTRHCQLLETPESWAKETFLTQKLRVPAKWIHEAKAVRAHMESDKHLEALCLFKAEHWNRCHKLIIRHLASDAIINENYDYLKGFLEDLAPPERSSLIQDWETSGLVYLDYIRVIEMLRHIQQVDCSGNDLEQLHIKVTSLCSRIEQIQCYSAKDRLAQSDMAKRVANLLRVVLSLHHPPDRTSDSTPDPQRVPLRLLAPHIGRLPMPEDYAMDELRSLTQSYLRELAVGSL
Assay: phage ELISA signal ratio (GST-PRM binding over GST background); higher = stronger binding of peptide-phage to the PRM
How it was run: (§1)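 Each value is the phage ELISA signal on the glutathione S-transferase (GST)-domain fusion divided by the signal on GST alone. Human peptide recognition domains were expressed in 96-well plates, fused to the C-terminus of GST, and selected against an M13 phage library carrying randomized, cysteine-free, glycine-flanked hexadecapeptides on the gene-8 major coat protein. After five selection rounds, approximately 48 individual clones from rounds 4 and 5 were tested by phage ELISA, and positive clones were sequenced.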

In order of falling “phage ELISA signal ratio” value:
1. GYGWEELPPIMTVAPD  23.2
2. MWEPELYDDFHEAVTY  18.1
3. WVGNNDWENEWPWVIL  7.89
4. QGWMPWDPQDLDWWVG  7.31
5. WFGWDAQMTEQEDELW  5.91
6. WAEWDASQPDWVPEYQ  4.87

What follows are binders tested against NXF1 203-359 LRR_1 (domain begin residue: 203, domain end residue: 359) in the same assay as above.
How it was run: as §1

In order of falling “phage ELISA signal ratio” value:
1. FEELWLKHTAVSKTTE  32.5
2. FEMLWREHMEKFDVEV  28.4
3. PNFEDYWRTAEQWHQP  25.4
4. FETLWARHAQGQTQVE  22
5. VQMWSFEQIWVEHMMG  20.1
6. FENYWKGYQEVPLESR  18.9

What follows are binders tested against NXF1 565-619 TAP_C (domain begin residue: 565, domain end residue: 619) in the same assay as above.
How it was run: as §1

In order of rising “phage ELISA signal ratio” value:
1. GIPYPDFNWENISTLV  6.41
2. DIPFSFQWSTDMHPVS  6.7
3. EIEEFSFTWQPEWEVR  8.54
4. YPIEQFSFDIWDQMVE  12
5. SMEMMNFTWDPEWFIE  12.9
6. EFINFTWMEAMGTPNS  13.2
7. VVQIEGFDFQWKPEWF  13.2
8. MAGPESLNFSWDYIMN  13.4
9. GDFGPDWFSFAWTEEM  13.4

Molecular target: T2, NXT1 1-140 NTF2 (domain begin residue: 1, domain end residue: 140), Q9UKK6
T2 chain: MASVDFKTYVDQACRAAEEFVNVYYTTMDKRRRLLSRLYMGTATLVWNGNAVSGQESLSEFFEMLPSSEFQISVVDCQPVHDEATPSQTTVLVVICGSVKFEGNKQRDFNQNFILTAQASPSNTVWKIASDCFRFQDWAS
Assay: as above
How it was run: as §1

In order of rising “phage ELISA signal ratio” value:
1. EQKQTDSFYWIWQHLD  3.56
2. QYNFLWEHLVQPRPAT  16.1
3. MWIYNEKWDMFLPYKL  20.3

Each binder was assayed against PABPC1 544-623 PABP (domain begin residue: 544, domain end residue: 623) in the same assay as above.
How it was run: as §1

In order of falling “phage ELISA signal ratio” value:
1. TIDWESVIKTYSPWLD  29.8
2. QQLADIPTYEWLQRNH  27
3. KPVPSFWVDWHVQAMT  20.9
4. LPGEYNMMEWRQAVMG  3.49

What follows are binders tested against PAF1 165-376 Paf1 (domain begin residue: 165, domain end residue: 376), Q8N7H5 in the same assay as above.
How it was run: as §1

In order of falling “phage ELISA signal ratio” value:
1. QVDMMSQLFMMADQWN  4.55
2. MDIWDEMALSINPYMY  4.38
3. WDFPGWSADQMPFSQS  4.24
4. IEVYSYMENMYDHPPV  3.73
5. SELWDHWIEWNDVYQT  3.06
6. WEQQWFEWTHIEGQDD  2.51

Each binder was assayed against PCMT1 1-227 PCMT (domain begin residue: 1, domain end residue: 227), P22061 in the same assay as above.
Chain of PCMT1 1-227 PCMT (domain begin residue: 1, domain end residue: 227), P22061 (P22061 whole entry): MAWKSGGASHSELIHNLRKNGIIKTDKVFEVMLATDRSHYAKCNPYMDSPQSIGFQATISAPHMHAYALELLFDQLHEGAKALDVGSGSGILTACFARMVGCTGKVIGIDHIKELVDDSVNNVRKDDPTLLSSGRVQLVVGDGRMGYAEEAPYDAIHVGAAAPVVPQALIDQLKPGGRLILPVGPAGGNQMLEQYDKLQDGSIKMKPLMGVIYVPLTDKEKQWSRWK
How it was run: as §1

In order of falling “phage ELISA signal ratio” value:
1. HEFWALYDAMPMRSYV  30.9
2. VHWDPYWFLEDNFSNL  19.9
3. SHNWWHIIEAQEAMAW  16
4. FYMWQVIDAQAYVDWI  4.8

The binders below were run against PCNA 1-261 PCNA_N+PCNA_C (domain begin residue: 1, domain end residue: 261), P12004 in the same assay as above.
Chain of PCNA 1-261 PCNA_N+PCNA_C (domain begin residue: 1, domain end residue: 261), P12004 (P12004 whole entry): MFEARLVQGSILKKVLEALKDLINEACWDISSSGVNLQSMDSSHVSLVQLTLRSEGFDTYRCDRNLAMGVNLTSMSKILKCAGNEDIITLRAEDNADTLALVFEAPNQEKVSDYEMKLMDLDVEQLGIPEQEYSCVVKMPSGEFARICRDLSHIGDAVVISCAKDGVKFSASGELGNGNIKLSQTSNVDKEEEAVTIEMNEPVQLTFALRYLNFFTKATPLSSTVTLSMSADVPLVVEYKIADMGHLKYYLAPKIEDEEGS
How it was run: as §1

With GARQTLITDWLMVSSD the “phage ELISA signal ratio” value was 15.6.

These binders were tested against PDCD6 23-191 EF-hand_5+EF-hand_7 (domain begin residue: 23, domain end residue: 191), O75340 in the same assay as above.
Chain of PDCD6 23-191 EF-hand_5+EF-hand_7 (domain begin residue: 23, domain end residue: 191), O75340 (O75340 whole entry): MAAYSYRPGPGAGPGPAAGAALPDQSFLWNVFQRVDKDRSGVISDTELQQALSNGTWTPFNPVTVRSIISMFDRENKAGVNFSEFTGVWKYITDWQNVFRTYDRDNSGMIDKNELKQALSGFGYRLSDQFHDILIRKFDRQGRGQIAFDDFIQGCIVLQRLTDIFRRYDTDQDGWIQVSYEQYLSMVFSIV
How it was run: as §1

In order of falling “phage ELISA signal ratio” value:
1. VFYGWQDWVVPGDWDV  28 ± 2.8
2. VSMTQSESYGWQPWVV  27.1
3. YGWNQILLDESVFHMV  26.9
4. AQWPMDIGWAPWLLDV  26.8
5. VDYGWVWESAYTPPMQ  26.1
6. LISGMNGWNYGWADWV  25.8
7. QQMLYGWGPMVQEMLV  25.4
8. MDMPYGWMQWVSTEPV  25.4
9. VFEPTLASYGWAHWAV  25.1
10. WAPWVFMDDAPFDSMV  24.8
11. SFLPVSYGWAPWLIET  24.1
12. WAEWVFSDEDPPGHMV  23
13. MSVEPYMPPYGWAEWV  22.3
14. LQLEPYGWMDWTWQTA  21.9
15. MYGWGPLLMEMNPWQW  20.8
16. MPQFGWEEWVLDGIHF  20.2
17. LVGEMSRNVGWAAWVF  18.1
18. VNYGWTPEVTWWLHEA  14.4
